Targets with a hit are over-represented here; the source holds about 7,900 in all. About 0.6% of all pairs of compound and target were hits.
What was measured:
Assay in all cases: log2 fold change, soluble protein after heating vs DMSO (PISA); higher = thermal stabilisation; K562 cells, 10 uM, 30 min; active = over 0.2 and 3.5 SD of the protein, either way, in both replicates (recomputed)
IRAK-1-4 Inhibitor I = compound: C1COCCN1CCN2C3=CC=CC=C3N=C2NC(=O)C4=CC(=CC=C4)[N+](=O)[O-] [IRAK-1-4 Inhibitor I]
Method in brief: (§1)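 Soluble protein was quantified by TMTpro 16plex LC-MS/MS after channel sums were equalised. It was obtained as the supernatant after 21,000xg for 90 min from pooled aliquots of K562 cells (2×10^6 cells/mL, 10 μM compound, 30 min) heated for 3 min across 48°C-58°C and extracted in PBS with 0.5% NP-40 at 4°C. Thermal stability values are relative to control samples and come from duplicates. They are given as log2 fold changes.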

ibrutinib = compound: C=CC(=O)N1CCC[C@@H](n2nc(-c3ccc(Oc4ccccc4)cc3)c3c(N)ncnc32)C1 [ibrutinib]
Method in brief: as §1

[1] = compound: CC(=O)c1cnc2ccc(-c3cc(Cl)c(O)c(Cl)c3)nc2c1N[C@H]1CC[C@H](CN(C)C)CC1
Method in brief: as §1

ralimetinib = compound: CC(C)(C)Cn1c(N)nc2ccc(-c3[nH]c(C(C)(C)C)nc3-c3ccc(F)cc3)nc21 [ralimetinib]
Method in brief: as §1

[2] = compound: CC(C)(O)CC(=O)NCCn1ccc2ncnc(Nc3ccc(Oc4cccc(C(F)(F)F)c4)c(Cl)c3)c21
Method in brief: as §1

[3] = compound: CC(C)C1=C2N=C(C=C(N2N=C1)NCC3=CC=CC=C3)NCCCCCCN
Method in brief: as §1

[4] = compound: CC(C)C[C@@H](C=O)NC(=O)[C@H](CC(C)C)NC(=O)[C@H](CC(C)C)NC(=O)OCc1ccccc1
Method in brief: as §1

pinometostat = compound: CC(C)N(C[C@H]1O[C@@H](n2cnc3c(N)ncnc32)[C@H](O)[C@@H]1O)[C@H]1C[C@@H](CCc2nc3cc(C(C)(C)C)ccc3[nH]2)C1 [pinometostat]
Method in brief: as §1

[5] = compound: CC1=C(C(CC(=O)N1)C2=CC=C(C=C2)C(F)(F)F)C(=O)NC3=C(C=C4C(=C3)C=NN4)F
Method in brief: as §1

[6] = compound: CC1=C(C2=C(C=C1)C(=O)C3=CC=CC=C3N2CCCN)C
Method in brief: as §1

[7] = compound: CC1=C(C=C(C=C1)NC(=O)C2=CC(=CC=C2)C(C)(C)C#N)NC3=CC4=C(C=C3)N=CN(C4=O)C
Method in brief: as §1

[8] = compound: CC1=C(C=C(C=C1)NC(=O)C2=CC(=CC=C2)N(C)C)NC(=O)C3=CC=C(C=C3)O
Method in brief: as §1

[9] = compound: CC1=CC=C(C=C1)SC2=C3C=C(SC3=CN=C2)C(=O)N
Method in brief: as §1

[10] = compound: CC1=NC(=CC=C1)C2=C(N=C(N2)C(C)(C)C)C3=CC4=NC=CN=C4C=C3
Method in brief: as §1

Nexturastat A = compound: CCCCN(Cc1ccc(C(=O)NO)cc1)C(=O)Nc1ccccc1 [Nexturastat A]
Method in brief: as §1

vemurafenib = compound: CCCS(=O)(=O)Nc1ccc(F)c(C(=O)c2c[nH]c3ncc(-c4ccc(Cl)cc4)cc23)c1F [vemurafenib]
Method in brief: as §1

[11] = compound: CCCS(=O)(=O)Nc1ccc(F)c(C(=O)c2c[nH]c3ncc(Cl)cc23)c1F
Method in brief: as §1

[12] = compound: CCCc1cc(C)[nH]c(=O)c1CNC(=O)c1cc(-c2ccnc(N3CCN(C)CC3)c2)cc2c1cnn2C(C)C
Method in brief: as §1

givinostat = compound: CCN(CC)Cc1ccc2cc(COC(=O)Nc3ccc(C(=O)NO)cc3)ccc2c1 [givinostat]
Method in brief: as §1

barasertib = compound: CCN(CCCOc1ccc2c(Nc3cc(CC(=O)Nc4cccc(F)c4)[nH]n3)ncnc2c1)CCOP(=O)(O)O [barasertib]
Method in brief: as §1

Measured: log2 fold change

SLC9A6 isoform 2 (UniProt Q92581)
UniProt Q92581, sequence (Q92581 whole entry, looked up): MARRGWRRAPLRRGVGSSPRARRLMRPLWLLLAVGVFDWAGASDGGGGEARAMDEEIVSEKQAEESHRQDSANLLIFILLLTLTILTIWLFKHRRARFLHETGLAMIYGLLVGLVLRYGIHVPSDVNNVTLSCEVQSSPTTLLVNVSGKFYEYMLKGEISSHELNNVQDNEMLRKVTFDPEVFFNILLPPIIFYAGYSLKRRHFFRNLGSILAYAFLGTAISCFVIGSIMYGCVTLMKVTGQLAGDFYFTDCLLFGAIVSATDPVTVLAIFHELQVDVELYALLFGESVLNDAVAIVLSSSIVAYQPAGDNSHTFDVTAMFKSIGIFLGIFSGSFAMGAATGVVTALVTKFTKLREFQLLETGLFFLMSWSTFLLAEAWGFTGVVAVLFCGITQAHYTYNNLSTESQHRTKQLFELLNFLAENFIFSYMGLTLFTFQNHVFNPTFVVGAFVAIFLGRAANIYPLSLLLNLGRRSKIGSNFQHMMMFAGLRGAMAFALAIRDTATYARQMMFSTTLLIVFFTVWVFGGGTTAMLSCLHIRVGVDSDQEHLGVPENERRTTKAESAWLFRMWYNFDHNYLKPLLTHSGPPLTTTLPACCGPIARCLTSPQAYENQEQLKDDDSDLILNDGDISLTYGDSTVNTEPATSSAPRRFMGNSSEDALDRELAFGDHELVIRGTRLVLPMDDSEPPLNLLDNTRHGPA
inactive: IRAK-1-4 Inhibitor I 0.052 | ibrutinib 0.024 | [1] 0.005 | ralimetinib -0.056 | [2] -0.02 | [3] 0.038 | [4] 0.042 | pinometostat 0.083 | [5] 0.021 | [6] 0.023 | [7] -0.035 | [8] 0.024 | [9] -0.002 | [10] -0.012 | Nexturastat A -0.061 | vemurafenib 0.024 | [11] 0 | [12] -0.063 | givinostat -0.01 | barasertib 0.018

TERF2IP (UniProt Q9NYB0)
UniProt Q9NYB0, sequence (Q9NYB0 whole entry, looked up): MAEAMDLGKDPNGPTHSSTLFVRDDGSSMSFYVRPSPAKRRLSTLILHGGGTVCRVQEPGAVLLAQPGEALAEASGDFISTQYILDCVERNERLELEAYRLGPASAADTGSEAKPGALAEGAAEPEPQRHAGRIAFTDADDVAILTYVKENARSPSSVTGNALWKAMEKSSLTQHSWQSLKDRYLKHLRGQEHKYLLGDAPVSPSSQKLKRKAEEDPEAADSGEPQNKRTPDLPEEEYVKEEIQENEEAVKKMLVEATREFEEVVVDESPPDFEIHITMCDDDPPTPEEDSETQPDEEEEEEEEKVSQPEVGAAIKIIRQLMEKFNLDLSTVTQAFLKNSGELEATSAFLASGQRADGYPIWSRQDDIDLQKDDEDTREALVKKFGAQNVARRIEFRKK
active: [6] -0.33
inactive: IRAK-1-4 Inhibitor I -0.023 | ibrutinib -0.009 | [1] -0.151 | ralimetinib 0.038 | [2] 0.034 | [3] -0.147 | [4] 0.058 | pinometostat 0.024 | [5] 0.007 | [7] -0.023 | [8] -0.012 | [9] 0.02 | [10] 0.013 | Nexturastat A 0.057 | vemurafenib 0.184 | [11] 0.001 | [12] -0.017 | givinostat -0.009 | barasertib 0.021

TCERG1 (UniProt O14776)
UniProt O14776, sequence (O14776 whole entry, looked up): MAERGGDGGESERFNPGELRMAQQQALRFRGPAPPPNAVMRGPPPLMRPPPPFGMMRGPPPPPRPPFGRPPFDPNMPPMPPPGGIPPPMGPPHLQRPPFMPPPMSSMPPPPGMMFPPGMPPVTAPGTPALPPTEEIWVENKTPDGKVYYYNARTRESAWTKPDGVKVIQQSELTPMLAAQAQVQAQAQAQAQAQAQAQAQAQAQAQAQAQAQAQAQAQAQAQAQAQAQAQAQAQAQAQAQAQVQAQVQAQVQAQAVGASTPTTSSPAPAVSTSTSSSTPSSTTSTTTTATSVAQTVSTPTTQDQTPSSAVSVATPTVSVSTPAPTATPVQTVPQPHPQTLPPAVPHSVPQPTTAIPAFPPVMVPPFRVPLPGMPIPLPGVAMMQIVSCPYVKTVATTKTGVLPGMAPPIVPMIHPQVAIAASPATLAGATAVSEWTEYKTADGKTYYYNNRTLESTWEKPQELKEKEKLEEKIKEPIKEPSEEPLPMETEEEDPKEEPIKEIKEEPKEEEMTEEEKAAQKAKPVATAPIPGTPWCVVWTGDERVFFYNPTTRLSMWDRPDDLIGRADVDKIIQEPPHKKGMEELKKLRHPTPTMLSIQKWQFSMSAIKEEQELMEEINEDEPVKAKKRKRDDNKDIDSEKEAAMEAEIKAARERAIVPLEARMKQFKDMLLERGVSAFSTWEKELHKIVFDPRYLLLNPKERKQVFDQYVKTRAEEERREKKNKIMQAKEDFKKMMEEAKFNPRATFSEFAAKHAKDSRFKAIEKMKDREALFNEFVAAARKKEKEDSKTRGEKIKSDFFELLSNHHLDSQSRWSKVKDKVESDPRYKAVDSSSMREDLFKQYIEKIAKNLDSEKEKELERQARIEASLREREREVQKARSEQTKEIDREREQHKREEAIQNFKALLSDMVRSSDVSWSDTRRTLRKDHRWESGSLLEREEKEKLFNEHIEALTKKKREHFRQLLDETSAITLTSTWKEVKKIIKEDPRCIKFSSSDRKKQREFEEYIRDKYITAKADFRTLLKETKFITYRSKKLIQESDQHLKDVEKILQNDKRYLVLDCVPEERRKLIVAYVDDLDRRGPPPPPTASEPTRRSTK
inactive: IRAK-1-4 Inhibitor I -0.062 | ibrutinib -0.073 | [1] -0.065 | ralimetinib -0.035 | [2] -0.172 | [3] -0.086 | [4] -0.041 | pinometostat -0.039 | [5] -0.016 | [6] 0.062 | [7] 0.061 | [8] -0.147 | [9] 0.08 | [10] 0.077 | Nexturastat A -0.144 | vemurafenib 0.118 | [11] 0.135 | [12] -0.006 | givinostat 0.146 | barasertib 0.107

SP100 isoform 4 (UniProt P23497)
inactive: IRAK-1-4 Inhibitor I 0.006 | ibrutinib -0.012 | [1] 0.074 | ralimetinib 0.019 | [2] 0.011 | [3] -0.015 | [4] -0.07 | pinometostat -0.035 | [5] 0.029 | [6] -0.1 | [7] 0.02 | [8] -0.004 | [9] 0.072 | [10] -0.008 | Nexturastat A -0.119 | vemurafenib -0.019 | [11] 0.159 | [12] 0 | givinostat -0.005 | barasertib 0.003

SNX9 (UniProt Q9Y5X1)
UniProt Q9Y5X1, sequence (Q9Y5X1 whole entry, looked up): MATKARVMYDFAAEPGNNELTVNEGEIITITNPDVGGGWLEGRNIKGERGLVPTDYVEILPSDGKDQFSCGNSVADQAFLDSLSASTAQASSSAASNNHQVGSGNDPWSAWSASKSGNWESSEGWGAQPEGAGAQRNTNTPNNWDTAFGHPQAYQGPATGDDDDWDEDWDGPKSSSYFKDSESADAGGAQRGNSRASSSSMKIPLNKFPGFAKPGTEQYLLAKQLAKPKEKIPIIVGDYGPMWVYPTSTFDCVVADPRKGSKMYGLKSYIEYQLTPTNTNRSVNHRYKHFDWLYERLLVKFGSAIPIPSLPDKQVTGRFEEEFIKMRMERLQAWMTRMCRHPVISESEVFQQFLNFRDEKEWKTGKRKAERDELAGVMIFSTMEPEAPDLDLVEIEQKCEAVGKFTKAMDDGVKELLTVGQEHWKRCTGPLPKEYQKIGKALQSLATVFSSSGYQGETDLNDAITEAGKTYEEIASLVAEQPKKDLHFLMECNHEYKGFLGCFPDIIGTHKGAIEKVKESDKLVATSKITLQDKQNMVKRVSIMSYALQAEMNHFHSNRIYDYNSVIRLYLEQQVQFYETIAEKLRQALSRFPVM
inactive: IRAK-1-4 Inhibitor I -0.011 | ibrutinib 0.025 | [1] -0.043 | ralimetinib 0.005 | [2] 0.002 | [3] 0.014 | [4] 0.029 | pinometostat 0.04 | [5] 0.024 | [6] 0.02 | [7] 0.018 | [8] -0.031 | [9] -0.002 | [10] 0.03 | Nexturastat A 0.048 | vemurafenib 0.006 | [11] 0.041 | [12] -0.027 | givinostat -0.099 | barasertib 0.007

TARS2 (UniProt Q9BW92)
inactive: IRAK-1-4 Inhibitor I -0.076 | ibrutinib -0.043 | [1] 0.009 | ralimetinib -0.029 | [2] -0.078 | [4] 0.069 | pinometostat -0.022 | [5] 0.036 | [6] 0.054 | [7] -0.027 | [8] 0.022 | [9] 0.021 | [10] 0.078 | Nexturastat A -0.201 | vemurafenib 0.008 | [11] 0.027 | [12] -0.013 | barasertib 0.028
active: [3] -0.219 | givinostat -0.245

TARBP1 (UniProt Q13395)
inactive: IRAK-1-4 Inhibitor I 0.062 | ibrutinib -0.007 | [1] -0.01 | ralimetinib 0.003 | [2] -0.074 | [3] -0.066 | [4] 0.009 | pinometostat 0.041 | [5] 0.04 | [6] 0.184 | [7] 0.069 | [8] 0.001 | [9] 0.002 | [10] -0.01 | Nexturastat A 0.016 | vemurafenib 0.036 | [11] -0.062 | [12] -0.067 | givinostat -0.017 | barasertib 0.023

SSR3 isoform 2 (UniProt Q9UNL2)
UniProt Q9UNL2, sequence (Q9UNL2 whole entry, looked up): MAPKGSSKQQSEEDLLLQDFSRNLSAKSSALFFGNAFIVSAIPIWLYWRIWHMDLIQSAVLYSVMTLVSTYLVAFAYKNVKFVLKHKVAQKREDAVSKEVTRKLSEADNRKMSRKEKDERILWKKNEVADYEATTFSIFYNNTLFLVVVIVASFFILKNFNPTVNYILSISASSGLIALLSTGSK
inactive: IRAK-1-4 Inhibitor I 0.158 | ibrutinib 0.029 | [1] 0.132 | ralimetinib 0.06 | [2] 0.031 | [3] 0.01 | [4] -0.049 | pinometostat -0.134 | [5] 0.036 | [6] -0.022 | [7] -0.032 | [8] 0.123 | [9] -0.014 | [10] 0.022 | Nexturastat A -0.103 | vemurafenib 0.11 | [11] -0.011 | [12] -0.075 | givinostat -0.042 | barasertib 0.017

SMAD2 (UniProt Q15796)
UniProt Q15796, sequence (Q15796 whole entry, looked up): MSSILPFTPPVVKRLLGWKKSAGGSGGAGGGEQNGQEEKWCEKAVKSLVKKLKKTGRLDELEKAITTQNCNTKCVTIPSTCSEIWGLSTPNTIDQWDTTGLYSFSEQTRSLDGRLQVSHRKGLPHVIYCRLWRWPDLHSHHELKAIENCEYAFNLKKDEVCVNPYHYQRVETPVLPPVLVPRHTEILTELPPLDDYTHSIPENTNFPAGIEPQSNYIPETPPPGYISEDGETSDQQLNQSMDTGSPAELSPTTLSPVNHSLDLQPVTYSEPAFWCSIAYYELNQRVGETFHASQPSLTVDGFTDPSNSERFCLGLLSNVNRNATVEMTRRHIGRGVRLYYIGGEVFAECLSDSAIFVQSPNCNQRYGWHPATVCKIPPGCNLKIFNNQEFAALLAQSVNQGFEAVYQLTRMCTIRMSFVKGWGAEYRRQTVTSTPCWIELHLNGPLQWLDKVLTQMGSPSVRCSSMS
inactive: IRAK-1-4 Inhibitor I -0.145 | ibrutinib 0.05 | [1] -0.091 | ralimetinib -0.069 | [2] -0.088 | [3] -0.015 | [4] 0.124 | pinometostat -0.125 | [5] -0.192 | [6] 0.079 | [7] 0.036 | [8] -0.034 | [9] 0.01 | [10] 0.052 | Nexturastat A -0.382 | vemurafenib -0.016 | [11] 0.04 | [12] -0.027 | givinostat 0.047 | barasertib 0.047

TBC1D5 isoform 2 (UniProt Q92609)
active: [3] -0.325
inactive: IRAK-1-4 Inhibitor I -0.022 | ibrutinib -0.01 | [1] -0.009 | ralimetinib 0.023 | [2] -0.179 | [4] 0.076 | pinometostat 0.003 | [5] 0.01 | [6] 0.02 | [7] -0.051 | [8] -0.048 | [9] -0.013 | [10] 0.018 | Nexturastat A 0.01 | vemurafenib 0.048 | [11] 0.112 | [12] -0.033 | givinostat 0.049 | barasertib 0.022

TGFBRAP1 (UniProt Q8WUH2)
inactive: IRAK-1-4 Inhibitor I -0.088 | ibrutinib -0.067 | [1] -0.119 | ralimetinib 0.33 | [2] -0.108 | [3] -0.424 | [4] -0.037 | pinometostat 0.046 | [5] 0.052 | [6] -0.017 | [7] -0.058 | [8] -0.001 | [9] 0.138 | [10] 0.061 | Nexturastat A 0.107 | vemurafenib -0.055 | [11] -0.003 | [12] 0.038 | givinostat 0.092 | barasertib 0.01

SPTBN4 (UniProt Q9H254)
active: [3] -0.671
inactive: IRAK-1-4 Inhibitor I -0.008 | ibrutinib 0.1 | [1] -0.06 | ralimetinib -0.032 | [2] -0.025 | [4] -0.07 | pinometostat -0.007 | [5] 0.024 | [6] -0.016 | [7] -0.013 | [8] -0.037 | [9] 0.144 | [10] 0.025 | Nexturastat A 0.039 | vemurafenib -0.027 | [11] -0.036 | [12] -0.12 | givinostat 0.112 | barasertib -0.013

SSR4 (UniProt P51571)
UniProt P51571, sequence (P51571 whole entry, looked up): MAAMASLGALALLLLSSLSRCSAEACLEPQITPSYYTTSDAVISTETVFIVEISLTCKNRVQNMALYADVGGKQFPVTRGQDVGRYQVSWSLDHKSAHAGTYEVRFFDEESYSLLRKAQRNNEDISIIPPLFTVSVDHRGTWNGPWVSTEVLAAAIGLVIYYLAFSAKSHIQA
inactive: IRAK-1-4 Inhibitor I 0.003 | ibrutinib 0.032 | [1] -0.033 | ralimetinib 0.049 | [2] -0.034 | [3] -0.03 | [4] 0.032 | pinometostat -0.028 | [5] -0.015 | [6] 0.09 | [7] -0.004 | [8] 0.012 | [9] 0.064 | [10] 0.039 | Nexturastat A -0.046 | vemurafenib -0.014 | [11] 0.081 | [12] -0.035 | givinostat 0.03 | barasertib -0.052

SLC7A6 (UniProt Q92536)
inactive: IRAK-1-4 Inhibitor I -0.03 | ibrutinib -0.032 | [1] -0.037 | ralimetinib -0.02 | [2] -0.301 | [3] 0.142 | [4] 0.006 | pinometostat -0.068 | [5] 0.025 | [6] -0.02 | [7] 0.021 | [8] 0.027 | [9] 0.023 | [10] 0.017 | Nexturastat A 0.05 | vemurafenib 0.03 | [11] -0.046 | [12] -0.005 | givinostat 0.012 | barasertib 0.036

TFR2 (UniProt Q9UP52)
UniProt Q9UP52, sequence (Q9UP52 whole entry, looked up): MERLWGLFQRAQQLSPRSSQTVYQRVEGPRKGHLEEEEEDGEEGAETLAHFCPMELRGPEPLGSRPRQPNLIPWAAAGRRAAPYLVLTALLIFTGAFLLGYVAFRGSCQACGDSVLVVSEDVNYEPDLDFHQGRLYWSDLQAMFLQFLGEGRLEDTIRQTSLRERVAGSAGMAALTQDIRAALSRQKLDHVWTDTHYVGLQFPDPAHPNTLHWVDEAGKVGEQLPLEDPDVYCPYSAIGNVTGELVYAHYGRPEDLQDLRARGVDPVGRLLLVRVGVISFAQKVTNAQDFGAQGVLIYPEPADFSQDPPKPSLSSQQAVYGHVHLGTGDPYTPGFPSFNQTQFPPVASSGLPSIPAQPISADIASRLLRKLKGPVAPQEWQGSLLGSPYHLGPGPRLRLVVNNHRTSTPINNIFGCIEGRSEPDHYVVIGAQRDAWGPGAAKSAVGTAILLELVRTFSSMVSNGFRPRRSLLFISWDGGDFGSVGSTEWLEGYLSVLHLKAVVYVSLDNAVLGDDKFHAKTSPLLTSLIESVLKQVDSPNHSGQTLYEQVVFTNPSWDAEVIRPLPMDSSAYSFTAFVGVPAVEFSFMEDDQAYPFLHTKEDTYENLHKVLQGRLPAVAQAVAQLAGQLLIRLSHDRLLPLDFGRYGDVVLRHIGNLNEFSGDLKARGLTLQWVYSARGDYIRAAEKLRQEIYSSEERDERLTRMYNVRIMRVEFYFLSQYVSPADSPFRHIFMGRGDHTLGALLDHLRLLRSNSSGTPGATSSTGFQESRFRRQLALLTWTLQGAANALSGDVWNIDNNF
inactive: IRAK-1-4 Inhibitor I 0.018 | ibrutinib 0.008 | [1] -0.011 | ralimetinib -0.018 | [2] 0.037 | [3] -0.146 | [4] 0.02 | pinometostat 0.02 | [5] 0.02 | [6] -0.128 | [7] 0.012 | [8] -0.018 | [9] -0.012 | [10] -0.036 | Nexturastat A -0.031 | vemurafenib -0.018 | [11] -0.003 | [12] -0.029 | givinostat -0.083 | barasertib 0.01

SUCLA2 (UniProt Q9P2R7)
UniProt Q9P2R7, sequence (Q9P2R7 whole entry, looked up): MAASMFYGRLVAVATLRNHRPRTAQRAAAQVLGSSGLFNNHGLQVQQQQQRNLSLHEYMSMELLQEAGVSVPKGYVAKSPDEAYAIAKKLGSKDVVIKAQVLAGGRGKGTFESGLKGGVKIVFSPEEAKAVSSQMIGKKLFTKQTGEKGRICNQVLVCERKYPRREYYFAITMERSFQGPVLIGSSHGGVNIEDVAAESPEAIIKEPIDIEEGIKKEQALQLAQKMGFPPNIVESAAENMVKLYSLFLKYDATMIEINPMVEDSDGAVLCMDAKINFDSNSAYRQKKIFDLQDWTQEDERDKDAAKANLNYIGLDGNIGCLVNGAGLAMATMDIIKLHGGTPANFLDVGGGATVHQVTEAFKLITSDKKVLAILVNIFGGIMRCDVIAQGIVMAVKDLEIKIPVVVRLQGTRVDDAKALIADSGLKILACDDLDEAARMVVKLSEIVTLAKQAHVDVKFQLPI
inactive: IRAK-1-4 Inhibitor I 0.02 | ibrutinib -0.045 | [1] 0.014 | ralimetinib -0.021 | [2] -0.151 | [3] -0.107 | [4] -0.033 | pinometostat -0.034 | [5] -0.021 | [6] 0.022 | [7] -0.038 | [8] -0.018 | [9] 0.003 | [10] 0.06 | Nexturastat A -0.083 | vemurafenib 0.047 | [11] 0.008 | [12] -0.02 | givinostat -0.003 | barasertib 0.064

— the supplement of paper PMC10849652
